From PubChem BioAssay
Shown are actives, neighbours in structure and some others; about 2.5% of the full set was active somewhere.
TDP43 rescue – rescues yeast growth from TDP-43 toxicity | Potency, µM (highest dose often 46.1 µM), for inactives: at the highest dose growth rescue (activation), actives largely listed as activators | actives 1.8% (n = 410,000) | TDP-43 expressing yeast growth rescue, BacTiter-Glo, 24 h; note: potency is the fitted concentration of half-maximal effect; % of control where 0% means no effect; nearly all actives have a fitted effect of over 50% in size
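Luminescence from BacTiter-Glo reports growth of TDP-43-expressing yeast after 24 hr at 30 deg C with compound. Cells were raffinose-pregrown to mid-log, then seeded in galactose medium at OD600=0.02.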
aSyn yeast inh – inhibitors of alpha-synuclein toxicity in yeast; Potency, µM (doses to about 46.1 µM), for the others: at the top dose growth rescue (activation), most hits filed as activators; actives 0.14% (n = 370,000); AID 652106; Yeast expressing alpha-synuclein, growth rescue, BacTiter-Glo, 24 h; note: potency is the fitted concentration of half-maximal effect; % of control where 0% means no effect; nearly all actives have a fitted effect of over 65% in size
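Screening used galactose-induced yeast with toxic alpha-synuclein levels, exposed to compound for 24 hr at 30 deg C. Cell growth, read with BacTiter-Glo luminescence, gave the measured signal.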
CCT chaperon mod – modulators of cytosolic chaperonin (CCT/TRiC) activity; AID 651819; activity change, % (no concentration beside the values), hits read low; actives 0.3% (n = 360,000); purified chaperonin ATPase assay, HTRF ADP detection, 30 min; in the data active = activity change below about -30%; note: % is set by controls: 0 for no effect and ±100 for the full control effect
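We incubate TRiC, 40 or 20 nM final, with library compounds at 76 uM and 10 uM ATP for 30 min at 37 °C. ADP formed is detected with Transcreener HTRF reagents after 30 min at room temperature.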
Apoferritin bind – candidate novel general anesthetic via apoferritin binding; P02791; apoferritin/1-aminoanthracene competitive binding, fluorescence; Potency, µM (top dose mostly 77.5 µM), inactives show at the top dose activity change, negative = displacement, most hits filed as inhibitors; actives 0.074% (n = 350,000); note: potency is the fitted concentration of half-maximal effect; % is set by controls: 0 for no effect and ±100 for the full control effect; nearly all actives have a fitted effect of over 20% in size
Target sequence (P02791 2-175 limits assumed): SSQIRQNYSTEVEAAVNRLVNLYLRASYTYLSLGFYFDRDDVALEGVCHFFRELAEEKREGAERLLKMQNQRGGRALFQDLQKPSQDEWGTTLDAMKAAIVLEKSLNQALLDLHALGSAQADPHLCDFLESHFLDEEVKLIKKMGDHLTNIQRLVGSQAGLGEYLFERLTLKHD
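Probe: 1-aminoanthracene (50% saturated, PBS). Protein: horse-spleen apoferritin, 10 uM. Incubation: 10 min, room temperature. Detection: 380 nm excitation, 535 nm emission. Analysis: normalized response, four-parameter Hill.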
pAkt inh – blocks phosphorylation of Akt; Neuro2A IGF-stimulated pAkt S473 HTRF, 20 min; stronger effect = lower value; actives 0.32% (n = 360,000); activity change, % for hits at 50 µM; in the data active = activity change below about -80%; inconclusive = mostly about -51% to -80%; note: % is set by controls: 0 for no effect and ±100 for the full control effect
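Single-point screen (50 µM final compound) in Neuro2A cells stimulated 20 min with 6 nM IGF at 37 deg C. After lysis, Ser473-phosphorylated Akt read by HTRF (ex 330 nm, em 615/665 nm) as the 665/615 ratio.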
Mito fusion act – blocks mitochondrial division or promotes mitochondrial fusion; S. cerevisiae fusion-defective mutant growth rescue, CellTiterGlo 48 h; Potency, µM (series often up to 46.1 µM), for inactives: at the highest dose growth rescue (activation), usual class: activators; actives 0.23% (n = 320,000); note: potency is the fitted concentration of half-maximal effect; % of control where 0% means no effect; nearly all actives have a fitted effect of over 45% in size
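Yeast fusion mutant, YPEG (non-fermentable carbon), compound, 48 h at 37C non-permissive; CellTiterGlo added, 10 min RT, luminescence read. Rescued growth = division inhibition.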
Numbers without * were called inactive; i = inactive; ? = inconclusive; . = not tested or not shown; [ ] = remark or other dose. Unless noted, calls come from the whole dose curve; as a rule, active = well fitted curve in the direction sought with a large enough effect; inconclusive = small, poorly fitted or top-dose-only effect, or another doubt; inactive = no such curve, though single readings can be large; an effect the other way counts as inactive or inconclusive.

SMILES	TDP43 rescue	aSyn yeast inh	CCT chaperon mod	Apoferritin bind	pAkt inh	Mito fusion act
CCOC(=O)c1cnc2ccc(OCC)cc2c1N(C)Cc1ccccc1	22µM*	14%	-5	?	i	21%
c1ccc2c(c1)nc(N1CCOCC1)c1nncn12	0%	-5%	-4	-12%	.	0%
Nc1ncnc2c1ncn2CCOc1ccccc1	1%	5%	-31*	0%	i	-2%
CCCCN(CC)C(=O)CSc1nc2n[nH]c(C)c2c(=N)n1-c1ccc(CC)cc1	-12%	.	.	-9%	.	.
Cc1cccc(NC(=O)c2cccc(S(=O)(=O)N(C)C3CCCCC3)c2)n1	20µM*	11%	-1	.	i	.
O=C1OC(C2=CCCCC2)=NC12CC2	.	.	.	-7%[15.3 µM]	.	.
COc1ccc(OCCCn2c(CCNC(=O)C3CCCCC3)nc3ccccc32)cc1	.	11%	.	.	.	.
O=C(COCc1cc(-c2ccc3c(c2)OCO3)on1)NCc1ccccc1Cl	28µM*	.	.	-4%	.	.
CC(NC(=O)C1CC=CCC1C(=O)O)C1CC2CCC1C2 (stereo not drawn)	4%	0%	0	-11%	i	-3%
CCn1cc(/C=C(\NC(=O)c2ccc(OC)c(OC)c2)C(=O)NCCCN2CCOCC2)c2ccccc21	5%	0%	-81*	-14%	.	3%
CSCCC(NC(=O)OCc1ccccc1)C(=O)O (stereo not drawn)	1%	-2%	0	-10%	-104%*	0%
CSCC[C@H](NC(=O)[C@H](CC(C)C)NC(=O)[C@H](Cc1c[nH]c2ccccc12)NC(=O)[C@H](CCC(N)=O)NC(=O)[C@@H](NC(=O)[C@H](Cc1ccccc1)NC(=O)[C@H](CC(=O)O)NC(=O)[C@H](CCC(N)=O)NC(=O)[C@H](C)NC(=O)[C@H](CCCNC(=N)N)NC(=O)[C@H](CCCNC(=N)N)NC(=O)[C@H](CO)NC(=O)[C@H](CC(=O)O)NC(=O)[C@H](CC(C)C)NC(=O)[C@H](Cc1ccc(O)cc1)NC(=O)[C@H](CCCCN)NC(=O)[C@H](CO)NC(=O)[C@H](Cc1ccc(O)cc1)NC(=O)[C@H](CC(=O)O)NC(=O)[C@H](CO)NC(=O)[C@@H](NC(=O)[C@H](Cc1ccccc1)NC(=O)[C@@H](NC(=O)CNC(=O)[C@H](CCC(N)=O)NC(=O)[C@H](CO)NC(=O)[C@@H](N)Cc1cnc[nH]1)[C@@H](C)O)[C@@H](C)O)C(C)C)C(=O)N[C@@H](CC(N)=O)C(=O)N[C@H](C(=O)O)[C@@H](C)O	.	.	.	-11%	.	.
COc1cc(OC)cc(-c2sc3ccc(OC)cc3c2C#CC(C)(C)O)c1	11µM*	2%	0	.	i	16%
CC(C)C(NS(=O)(=O)c1cccc2nsnc12)C(=O)NCCC1=CCCCC1 (stereo not drawn)	20%	2%	0	-20%	i	-1%
O=C1C(=C(c2ccccc2)N2CCOCC2)Cc2ccccc21	13µM*	12%	1	.	i	.
CCCNC(=O)CN1C(=O)COc2ccc(S(=O)(=O)N3CC(C)CC(C)C3)cc21 (stereo not drawn)	11%	1%	-46*	-8%	i	-1%
CCCCN=C1NN=C(c2ccc3c(c2)OCCO3)CS1	17%	5%	-3	?	i	1%
CCCN(CC(=O)Nc1ccccc1OC)C(=O)c1ccc(COc2ccccc2)o1	11µM*	1%	-1	.	i	-1%
O=C(CN1C(=O)S/C(=C\c2ccccc2Cl)C1=O)NCCCn1ccnc1	-2%	-1%	-2	-12%	i	4µM*
CC(/C=N/n1c(COc2ccccc2)n[nH]c1=S)=C\c1ccccc1	11µM*	.	0	?	.	10%
O=C(Nc1ccc(F)c(Cl)c1)c1cc(C2CCCN(C(=O)c3cccs3)C2)on1 (stereo not drawn)	22µM*	0%	0	.	i	.
COc1cc(NC(=S)Nc2ccccn2)cc(OC)c1	10µM*	1%	1	-14%	i	6%
O=C(CSc1nnc(Cc2ccccc2)n1Cc1ccccc1)NCc1ccco1	-38%	-2%	2	39%	i	2%
COc1ccc(C2=CC(=O)CC(c3ccccc3)C2)cc1 (stereo not drawn)	18µM*	10%	-1	?	i	0%
CC1CN(C(=O)Nc2ccc3snnc3c2)c2ccccc21 (stereo not drawn)	16µM*	1%	-1	-17%	i	?
SMILES	TDP43 rescue	aSyn yeast inh	CCT chaperon mod	Apoferritin bind	pAkt inh	Mito fusion act
Cc1noc(C)c1-c1ccc2ncnc(NCc3ccc(C(F)(F)F)o3)c2c1	.	.	.	-13%	.	.
O=C(Nc1ccc(CN2CCOCC2)cc1)c1ccc(-c2cc(Cl)ccc2Cl)o1	?	-1%	-3	-17%	i	10µM*
C=C1C(=O)[C@]23[C@H](O)[C@H]1CC[C@H]2[C@@]12COC3(O)[C@H](O)[C@@H]1C(C)(C)CC[C@@H]2O	.	.	.	-14%	.	.
O=C(CSc1nc2ccccc2o1)Nc1nc(-c2ccccc2)cs1	0%	-1%	-1	-10%	i	16µM*
CCCCN1C(=O)C(O)(CC(=O)c2ccc(CC)cc2)c2cc(Br)ccc21 (stereo not drawn)	18µM*	.	.	-18%	.	.
O=C1NN=C(c2ccc(Cl)cc2)CC1c1c[nH]c2ccccc12 (stereo not drawn)	-8%	-2%	-2	-20%	i	?
COC(=O)C(C(=O)OC)C1O[C@@]23COCCC2(C)C3c2ccccc21 (stereo partly drawn)	.	.	.	-9%[15.3 µM]	.	.
CC(C)(C)CC(=O)Nc1ccc(Nc2ccccc2)cc1	25%	2%	0	8.9µM*	i	8%
COc1ccc(C(=O)CC2(C(=O)O)CCCCC2)cc1	16µM*	14%	-2	-5%	i	3%
O=C(N/N=C/C(Br)=C/c1ccccc1)c1ccccc1F	14µM*	-16%	-5	-3%	i	-8%
COc1cc(C(=O)Sc2ccc(C)cc2)cc(OC)c1OC	28µM*	-21%	0	-20%	i	-9%
Nc1nc(NCc2ccc(F)cc2)c2[nH]cnc2n1	.	8%	.	.	.	.
OC(c1ccc(F)c(F)c1)c1nc(-c2ccc(Cl)cc2)cs1 (stereo not drawn)	?	?	-1	.	i	.
CC1=C(C(=O)Nc2ccc(C)cc2C)C(c2cc(Br)ccc2F)n2ncc(C(=O)Nc3ccc(C)cc3)c2N1 (stereo not drawn)	?	.	.	-4%	.	.
CCOc1ccccc1NC(=O)N(C)CCc1c(C)nn(CC)c1C	12%	.	.	35%	.	.
CCOC(=O)c1nn(C23CC4CC(CC(C4)C2)C3)c2c1C(=O)N(c1ccc(C)cc1)C2=O	4%	10%	0	-14%	-110%*	1%
O=S(=O)(Nc1nc(SCc2ccc(Cl)cc2)n[nH]1)c1ccc(F)cc1	20µM*	0%	0	-11%	i	29%
CCCOc1ccc(/C(O)=C2\C(=O)C(=O)N(CCCOC)C23C(=O)N(C)c2ccccc23)cc1 (stereo not drawn)	9%	2%	-8	-17%	i	3%
COc1ccc(CCNc2nccn(-c3ccc(C)c(C)c3)c2=O)cc1OC	0%	.	.	-14%	.	.
CCOC(=O)c1c(COc2ccccc2)oc2ccc(O)cc12	19%	-1%	0	-18%	i	26%
Cc1ccccc1NS(=O)(=O)c1cc(C(=O)N2CCCC2)ccc1Cl	11%	-1%	-2	-9%	i	4%
